Measured values as given in ChEMBL document CHEMBL3988442, “University of Dundee, Small-Polar-MMV Screening Library” (2021).
The whole screen tested about 48,000 compounds, of which about 13,000 (27%) showed an effect of 50% or more. Some of the results follow.

tested on: Wolbachia pipientis; assay: Anti-Wolbachia Cell-Based Screen; assay type: functional; set-up: scale not given: in the data most compounds retested in dose-response had high values; details: 5 µM

| SMILES | Percent Effect [%] |
| --- | --- |
| Cc1nc2cc(O)nn2c(C)c1CCC(=O)NCCc1nccn1C | 84.09 |
| O=C(Nc1ccccc1OCC1CCCCO1)c1ccc(O)nc1 (configuration not stated) | 2.227 |
| Cc1n[nH]c(C)c1CNC(=O)N(Cc1ccccc1)CC(C)(C)O | -20.3 |
| CN1CCN(Cc2cccnc2)C(=O)C12CCN(C1CCOC1)CC2.O=C(O)C(F)(F)F.O=C(O)C(F)(F)F.O=C(O)C(F)(F)F (configuration not stated) | 20.83 |
| c1cn(Cc2nnc(C3CCN(C4CCCCC4)CC3)n2C2CC2)cn1 | 13.15 |
| Cc1ccc(C)c2c(O)cc(CNCC(=O)N3CCCC3)nc12 | -11.62 |
| Cn1ccc(N2CCCC(NC(=O)c3ccsc3)C2=O)n1 (configuration not stated) | -23.95 |
| C=C(C)CN1CCC(Nc2nc(C)ns2)CC1 | 3.989 |
| Fc1ccc(CN2CCCC3(CCN(Cc4ncc[nH]4)C3)C2)cc1F (configuration not stated) | 2.586 |
| COc1ccc(C2=CCN(C(=O)CN(C)CC(N)=O)CC2)cc1 | -8.253 |
| CCCc1ncc(CN(C)C2CCCN(CCc3ccccc3)C2)cn1 (configuration not stated) | -21.26 |
| CN(C)c1cncc(-c2ccnc3c2ccn3C)n1 | -34.59 |
| O=C(NCC1CCCOC1)c1ccc(-c2cccs2)[nH]c1=O (configuration not stated) | 1.044 |
| C1CCN(Cc2nnn3c2CN(CC2CC2)CCC3)C1 | 3.513 |
| Cc1cnc(N2CCC(c3ccncc3)CC2)nc1-c1ccnn1C | -32.29 |
| CCOc1ccccc1N(C)C(=O)c1cscn1 | 11.28 |
| Cc1nnc(NCC2(c3ccccc3)CCOCC2)c(C#N)c1C | -16.92 |
| O=C(CC1CCCC1)N1CCCC1c1ccc(CN2CCOCC2)cn1 (configuration not stated) | 123.2 |
| COCC1CC2(CCN(C(=O)c3cncc(C)c3)CC2)CO1.O=C(O)C(F)(F)F (configuration not stated) | 8.897 |
| COc1cc2c(cc1OC)S(=O)(=O)N(Cc1cnn(C)c1)C2=O | -5.179 |
| O=C(NCc1ccccc1)N1CCC2(CC(=O)N(c3ccsc3)C2)C1 (configuration not stated) | -8.501 |

| SMILES | Percent Effect [%] |
| --- | --- |
| COc1ccc(CN2CC[C@@H]3CN(S(C)(=O)=O)CCO[C@@H]3C2)cc1.O=C(O)C(F)(F)F | 4.247 |
| OC[C@H]1CN(Cc2c(Cl)cncc2Cl)C[C@H]1CN1CCCCCC1 | -60.78 |
| Cc1cc(C)nc(C2CCCN2C(=O)c2coc(C)n2)n1 (configuration not stated) | 95.19 |
| O=C(c1ccc(Cl)cc1)N1CC2(CCNC2)OCc2ccccc21 (configuration not stated) | 113.7 |
| CCc1nc(CC(=O)NC(C#N)CC(C)C)cs1 (configuration not stated) | 0.9973 |
| CC(=O)N1CC(=O)N(c2cccnc2)CC12CCN(Cc1nccs1)C2.O=C(O)C(F)(F)F.O=C(O)C(F)(F)F (configuration not stated) | -2.554 |
| O=C(c1ccnc(C2CCNCC2)c1)N1CCCC(CO)C1 (configuration not stated) | 100.1 |
| CC(NCCc1nccn1Cc1ccccc1)c1cccs1 (configuration not stated) | 7.205 |
| CCc1cnc(N2C[C@H](OCc3csc(C)n3)[C@H]3COC[C@H]32)nc1.O=C(O)C(F)(F)F.O=C(O)C(F)(F)F | 4.189 |
| COC(=O)C(O)C1CCN(CCc2ccccn2)CC1 (configuration not stated) | -11.11 |
| CC(=O)N1CC(=O)N(c2ccsc2)CC12CCN(Cc1ccoc1)C2 (configuration not stated) | 104.4 |
| CS(=O)(=O)N1CCCC12CCCN(S(=O)(=O)c1ccc(F)c(F)c1)C2 (configuration not stated) | 90.35 |
| COC1CCN(C(=O)Cn2ccc3ccccc32)CC1 | 0.3613 |
| COCCN1CCO[C@@H]2CN(Cc3ccc(C)o3)C[C@@H]2C1.O=C(O)C(F)(F)F.O=C(O)C(F)(F)F | 4.147 |
| CN1CCCC(c2cccc(CCC(=O)NCC3(C)COC3)n2)C1 (configuration not stated) | 99.75 |
| O=C(c1cnccn1)N1CCCC(c2cccc(-n3ccnc3)n2)C1 (configuration not stated) | 132.1 |
| CN(CC1CCN(CCO)CC1)CC(O)c1ccc(F)cc1 (configuration not stated) | 8.04 |
| Cc1csc(N2CCCN(C(=O)c3nccnc3N)CC2)n1 | 0.5076 |
| O=C(CCc1ccccc1)C1CCCN(Cc2cncn2C2CC2)C1 (configuration not stated) | -3.844 |
| O=C(Cn1[nH]c2ccccc2c1=O)N1CCCC(CC2CC2)(C(=O)O)C1 (configuration not stated) | -7.331 |
| O=C(NC[C@H]1OC[C@@H](NCc2ccc(F)cc2)[C@@H]1O)c1ccncc1 | -2.517 |

| SMILES | Percent Effect [%] |
| --- | --- |
| CC(NC(=O)c1cnccn1)c1nnc2ccccn12 (configuration not stated) | -8.378 |
| CC(Oc1ccc(F)cc1)C(=O)N(CC(N)=O)C1CCCC1 (configuration not stated) | -8.353 |
| O=S(=O)(NCCn1cc(C2CCCNC2)nn1)c1ccc(Cl)cc1 (configuration not stated) | 7.811 |
| CCc1nc(CC)n(CC(=O)N(C)Cc2ccc(F)cc2)n1 | -4.811 |
| Cn1cc(CN2CCc3nc4ccccc4c(=O)n3CC2)cn1 | 97.31 |
| CN1CCN(C(=O)C2(S(C)(=O)=O)CCCC2)Cc2ccccc21 | -5.505 |
| CN(C)c1ccc(C(=O)NCCCc2ccccn2)cn1 | 11.7 |
| O=C(O)CCc1cccc(C2CCCN2Cc2ccc(F)c(F)c2)n1 (configuration not stated) | -6.193 |
| CC(C)C(NC(N)=O)C(=O)N1CCN(c2ccccc2Cl)C(=O)C1 (configuration not stated) | 3.196 |
| Cc1noc2ncc(C(=O)NCC3CCOC3)cc12 (configuration not stated) | -15.76 |
| COc1cccc2c1OCC(C(=O)NCCn1nc(C)c(Cl)c1C)C2 (configuration not stated) | -38.77 |
| COCc1nc(C(=O)N2CCCC(n3ccnc3)C2)cs1 (configuration not stated) | 102.7 |
| CCOc1ccccc1C(=O)N1CCCC1c1ncc2c(n1)CCNC2.Cl (configuration not stated) | 7.885 |
| CC(C)c1nc(CN2CCCN(c3nccs3)CC2)no1 | 89.07 |
| O=C(CN1CCCNC1=O)N1CCCC(c2nccs2)C1 (configuration not stated) | -4.052 |
| CNc1nc(C(=O)N2CCCn3nc(C(=O)N4CCCC4)cc3C2)cs1 | 132.4 |
| Cc1cc(C(=O)NCCSC2CCCC2)no1 | -0.7527 |
| Cc1ccc(C(=O)N2CCC(Oc3ccc(F)cc3F)CC2)c(=O)[nH]1 | -17.81 |
| O=C(COC1CCCC1)N1C[C@@H]2COC[C@]2(COc2cccnc2)C1.O=C(O)C(F)(F)F | 91.64 |
| COC(=O)c1cccc2nc([C@H]3CCN(C4CCN(C)CC4)C3)oc12 | -2.242 |
